# In the library only some 18% were active in any assay of this set; here they are far more common.
# PLK1 PBD inh: PLK1 (human) polo-box domain binding inhibition | P53350 | Plk1 PBD binding of FITC phosphopeptide, fluorescence polarization | Potency, µM, actives largely listed as inhibitors | actives 2.8% (n = 360,000); note: series mostly up to about 57 µM; nearly all actives have a fitted effect of over 65% in size
# GCN5L2 inh: blocks human GCN5L2 histone acetyltransferase | GCN5L2 HAT assay, ThioGlo1 CoA-SH fluorescence | Potency, µM (titrated, usually from 58.9 µM), actives largely listed as inhibitors | actives 0.21% (n = 390,000)
#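 Enzyme at 20nM final was mixed with library compounds for 15 min at room temperature. Peptide H3(1-25) at 75uM, acetyl-CoA at 70uM and ThioGlo1 at 50uM were then added. Plates were read immediately and after 20 min (Ex340nm/Em540nm).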
# DT40 TDP1 no CPT: qHTS for Inhibitors of human tyrosyl-DNA phosphodiesterase 1 (TDP1): qHTS in cells in absence of CPT. Potency, µM (doses to about 46.2 µM), actives largely listed as inhibitors. actives 15% (n = 420,000). AID 686978, 2013. DT40 Tdp1-/- hTDP1 cells, no CPT, ATP luminescence, 48 h; note: nearly all actives have a fitted effect of over 55% in size
#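 A cellular qHTS used chicken DT40 cells lacking endogenous Tdp1 but carrying stably transfected human TDP1. Compounds were applied without camptothecin, and cell growth kinetics were judged by ATP-dependent luminescence after ≥48 hr.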
# VDR inhibitor: blocks the human vitamin D receptor | P11473 | VDR-SRC2-3 peptide fluorescence polarization, 2 h | Potency, µM, most hits filed as inhibitors | actives 0.93% (n = 400,000) | AID 504847
# Target sequence (P11473 whole entry, looked up): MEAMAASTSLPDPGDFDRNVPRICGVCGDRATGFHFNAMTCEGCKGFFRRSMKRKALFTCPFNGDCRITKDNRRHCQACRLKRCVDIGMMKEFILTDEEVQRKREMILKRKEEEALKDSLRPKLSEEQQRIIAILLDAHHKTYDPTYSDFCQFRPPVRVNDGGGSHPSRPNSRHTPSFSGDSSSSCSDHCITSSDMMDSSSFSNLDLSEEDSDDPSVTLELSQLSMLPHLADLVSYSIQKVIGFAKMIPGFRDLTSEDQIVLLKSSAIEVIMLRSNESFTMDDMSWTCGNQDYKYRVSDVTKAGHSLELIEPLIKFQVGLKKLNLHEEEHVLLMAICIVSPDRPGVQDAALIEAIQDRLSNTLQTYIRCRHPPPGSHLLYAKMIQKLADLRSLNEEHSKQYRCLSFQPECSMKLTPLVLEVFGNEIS
#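 VDR–SRC2-3 interaction, FP format. Cmpds 23 nl via pintool, brief spin, 2 h ambient incubation.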
# TDP1 block: TDP1 (human) enzyme inhibition. Q9NUW8. recombinant TDP1, AlphaScreen DNA substrate cleavage. Potency, µM (doses to about 130 µM), actives largely listed as inhibitors. actives 0.28% (n = 350,000); note: nearly all actives have a fitted effect of over 40% in size
#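 Here, a 5' biotin and 3' phosphotyrosine-FITC DNA oligonucleotide reports Tdp1 activity: intact substrate bridges AlphaScreen beads, while cleavage leaves a 3' phosphate and drops signal. All incubations at room temperature.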
# DT40 TDP1 CPT: DT40-hTDP1 cell growth loss with CPT; chicken DT40 Tdp1-/-;hTDP1 cells + 20 nM CPT, ATP luminescence, 48 h; Potency, µM (doses to about 46.2 µM), most hits filed as inhibitors; actives 12% (n = 420,000); note: nearly all actives have a fitted effect of over 55% in size
#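 Cell growth measured by CellTiter-Glo luminescence after a minimum 48 h, 37 C compound exposure with 20 nM CPT in Tdp1-knockout DT40 cells stably expressing hTDP1, seeded 400/well; qHTS titration format.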
# VDR inh confirm: inhibits human vitamin D receptor, primary hit validation; shares compounds with VDR inhibitor; VDR-coactivator inhibition assay, qHTS confirmation; Potency, µM, actives largely listed as inhibitors; actives 89% (n = 840); AID 602199
# VDR FP: confirmation of human VDR-coactivator binding inhibitors, fluorescein label; Potency, µM (titrated, usually from 57.1 µM), usual class: inhibitors; actives 48% (n = 840); AID 602200; shares compounds with VDR inhibitor; VDR-coactivator binding, fluorescein fluorescence polarization
# VDR bla: confirmation of human vitamin D receptor inhibitors in reporter cells. actives 23% (n = 840). Potency, µM (doses to about 46.1 µM), most hits filed as inhibitors. VDR beta-lactamase reporter cells, FRET ratio; cells co-treated with VDR agonist LG190178. AID 602202. shares compounds with VDR inhibitor
# VDR cytotox: cytotoxic in counter-screen for VDR inhibitors. cytotoxicity counter-screen, cell viability, qHTS. shares compounds with VDR inhibitor. Potency, µM (highest dose often 48.3 µM), hits mostly cytotoxic. actives 18% (n = 840); note: nearly all actives have a fitted effect of over 75% in size
# TbPYK inh: confirmation of Trypanosoma brucei pyruvate kinase inhibitors; actives 67% (n = 890); recombinant TbPYK, Kinase-Glo ATP luminescence; Potency, µM (doses to about 76.9 µM), hits mostly inhibitors; shares compounds with PLK1 PBD inh; note: nearly all actives have a fitted effect of over 70% in size
# TbPYK ADP-Glo: orthogonal confirmation of Trypanosoma brucei pyruvate kinase inhibitors; shares compounds with PLK1 PBD inh; recombinant TbPYK, ADP-Glo luminescence, 60 min; Potency, µM (titrated, usually from 76.9 µM), usual class: inhibitors; actives 62% (n = 890); note: nearly all actives have a fitted effect of over 75% in size
# Hits are given with their value; . = inactive; ? = inconclusive; / = no result shown. Calls come from the whole dose curve; as a rule, active = well fitted curve in the direction sought with a large enough effect; inconclusive = small, poorly fitted or top-dose-only effect, or another doubt; inactive = no such curve, though single readings can be large; an effect the other way counts as inactive or inconclusive.
SMILES,PLK1 PBD inh,GCN5L2 inh,DT40 TDP1 no CPT,VDR inhibitor,TDP1 block,DT40 TDP1 CPT,TbPYK inh,TbPYK ADP-Glo,others
Cc1cccc(Cn2cccc(C(=O)Nc3ccc(F)cc3F)c2=O)c1,/,.,?,.,.,.,/,/,
CC1N(P(=O)(c2ccccc2)c2ccccc2)CC(O)(c2ccccc2)CC12CC2 (stereo not given),/,/,/,/,.,/,/,/,
CCCCOC1OCN(C2CCCCC2)CC1(C)C (stereo not given),.,/,?,/,/,.,/,/,
COc1ccc(OC)c(N2C(=O)NC(=O)/C(=C/c3ccc([N+](=O)[O-])s3)C2=O)c1,4.7µM,.,16µM,?,.,16µM,4.5µM,7.1µM,
CCCCCCCCCCCCC/C=C/[C@@H](O)[C@@H](N)COP(=O)([O-])OCC[N+](C)(C)C,/,/,/,.,.,/,/,/,
COC(=O)C1=C(c2ccc(F)cc2OCc2ccccc2)C[C@@H]2CC[C@H]1N2C(=O)N1CCC(C)CC1,.,.,?,.,.,?,/,/,
c1cnc(N2CC[C@@]3(CCCNC3)C2)nc1,/,.,.,?,/,?,/,/,
Cc1ccc(N2C(=O)/C(=C/c3ccc(CN(CCC#N)S(C)(=O)=O)o3)C(=O)NC2=S)cc1C,/,.,/,/,.,/,/,/,
CCCCCCC(C)(C)c1cc(OC)c2c(c1)OC(C)(C)[C@@H]1CC=C(C)C[C@@H]21,/,.,/,.,.,/,/,/,
COc1ccc(C(CNC(=O)Cc2ccc(Cl)c(Cl)c2)N2CCCCC2)cc1 (stereo not given),.,.,?,.,.,?,/,/,
CC1CCN(C(CC(=O)c2ccccc2)C(=O)c2ccccc2)CC1 (stereo not given),?,/,2.1µM,25µM,/,2.6µM,20µM,13µM,VDR inh confirm=11;VDR FP=?;VDR bla=?;VDR cytotox=?
CC1(C)N(O)C(c2ccc(C(=O)O)cc2)=[N+]([O-])C1(C)C,/,.,.,?,.,.,/,/,
O=C(O)CCn1cc(C=C2C(=O)NC(=O)NC2=O)c(-c2cc3ccccc3oc2=O)n1,15µM,.,.,.,/,.,11µM,32µM,
Cc1ccsc1/C=C1\C(=O)NC(=S)N(C)C1=O,3µM,.,3.3µM,?,.,5.8µM,11µM,18µM,
O=C(CCn1c(=O)oc2ccccc21)N1CCC2(CC1)OCCO2,.,.,.,.,.,.,.,.,
CC(C)CCNC(=O)CNC(=O)[C@@H](C)NC(=O)[C@@H](N)Cc1ccc(O)cc1,/,.,/,.,.,/,/,/,
Cc1ccc(N2C(=O)NC(=O)/C(=C\c3ccoc3)C2=O)cc1,?,.,?,.,.,?,?,?,
CN(C)c1ccc(/C=C/C=C2/C(=O)NC(=O)N(c3ccccc3)C2=O)cc1,?,.,4.1µM,.,.,2.9µM,25µM,.,
O=C1CC=C2C3CC4N(CCC45c4cc(O)c(O)cc4N1C25)CC3=CCBr (stereo not given),5.3µM,/,?,.,/,?,7.9µM,13µM,
O=C1NC(=O)C(=Cc2cccc(OCCOc3ccccc3)c2)C(=O)N1,2.7µM,.,?,?,/,?,?,?,
Cc1ccc(N2C(=O)NC(=O)/C(=C/c3ccc(-c4ccc(C(=O)O)c(Cl)c4)o3)C2=O)cc1,1.3µM,?,.,?,20µM,.,7.1µM,14µM,
COc1cc(/C=C2\C(=O)NC(=O)N(c3ccccc3)C2=O)c([N+](=O)[O-])cc1OC,12µM,.,.,45µM,.,.,16µM,35µM,VDR inh confirm=27;VDR FP=20µM;VDR bla=.;VDR cytotox=.
Cc1cc(C(=O)NP(=O)(N2CCOCC2)N2CCOCC2)c(C)n1C1CC1,.,.,.,.,.,.,/,/,
CC(Cc1ccc(C(C)(C)C)cc1)CN1CCCCC1 (stereo not given),/,.,/,.,.,/,/,/,
COc1ccc(/C=C2\C(=O)NC(=S)N(C)C2=O)cc1C,1.2µM,.,.,45µM,/,.,?,?,
SMILES,PLK1 PBD inh,GCN5L2 inh,DT40 TDP1 no CPT,VDR inhibitor,TDP1 block,DT40 TDP1 CPT,TbPYK inh,TbPYK ADP-Glo,others
COC(=O)C1=C(C(=O)OC)SC2(S1)C(C(=O)OC)=C(C(=O)OC)Sc1c2ssc1=O,1.2µM,/,0.18µM,2µM,/,0.092µM,11µM,14µM,
Cc1ccc(/C=C2\C(=O)NC(=S)N(c3cccc(F)c3)C2=O)o1,2.7µM,.,?,.,.,18µM,16µM,25µM,
CCOC(=O)NC(C)(C)Cc1ccc(Cl)cc1,/,/,?,/,/,.,/,/,
COC(=O)C1=C(c2ccc(F)cc2OCc2ccccc2)C[C@@H]2CC[C@H]1N2C(=O)NCc1ccc(F)cc1,.,.,?,.,.,?,/,/,
Cc1ccc2c(c1)=NC(=O)/C(=C/c1c(O)[nH]c(=O)[nH]c1=O)C=2,15µM,.,.,79µM,.,?,25µM,22µM,
O=C1NC(=O)C(=Cc2c(Cl)cccc2Cl)C(=O)N1,4.7µM,/,13µM,?,/,12µM,25µM,35µM,
CCN(CC)c1ccc(C=C2C(=O)NC(=S)NC2=O)cc1,2.7µM,.,15µM,?,/,?,16µM,14µM,
CNC(C)[C@@H](O)c1ccc(O)cc1 (stereo not given in full),/,.,/,.,/,/,/,/,
CCN[C@@H](C)Cc1ccccc1,/,/,.,/,/,.,/,/,
CSc1ncc(/C=C2/C(=O)NC(=O)N(C)C2=O)cn1,11µM,.,.,?,.,.,?,?,
CN1C(=O)C(=Cc2ccc(N3CCOCC3)o2)C(=O)N(C)C1=S,.,.,.,.,.,.,/,/,
O=C(Nc1ccc2c(c1)OCO2)c1cccn(Cc2cccc(F)c2)c1=O,/,.,.,.,.,.,/,/,

# Source: PubChem BioAssay (National Center for Advancing Translational Sciences (NCATS))
